In PubChem BioAssay AID504651 (National Center for Advancing Translational Sciences (NCATS), 2011):
About 130 (0.036%) of roughly 360,000 compounds were called active. The full list was thinned out, with actives kept by preference. A number with no mark means an inactive call. Cut-off read from the data, not from the text of the source: active = potentiation above about 30%; inactive = the rest.

These compounds were tested against D(1A) dopamine receptor (Homo sapiens) (UniProt P21728) (assay: Potentiators of Human D1 Dopamine Receptor: qHTS). Conditions: HEK293 TREx D1 cells, calcium flux, dopamine EC20 potentiation; at 10 µM; active compounds read high.
D(1A) dopamine receptor (Homo sapiens), sequence (P21728 whole entry, looked up): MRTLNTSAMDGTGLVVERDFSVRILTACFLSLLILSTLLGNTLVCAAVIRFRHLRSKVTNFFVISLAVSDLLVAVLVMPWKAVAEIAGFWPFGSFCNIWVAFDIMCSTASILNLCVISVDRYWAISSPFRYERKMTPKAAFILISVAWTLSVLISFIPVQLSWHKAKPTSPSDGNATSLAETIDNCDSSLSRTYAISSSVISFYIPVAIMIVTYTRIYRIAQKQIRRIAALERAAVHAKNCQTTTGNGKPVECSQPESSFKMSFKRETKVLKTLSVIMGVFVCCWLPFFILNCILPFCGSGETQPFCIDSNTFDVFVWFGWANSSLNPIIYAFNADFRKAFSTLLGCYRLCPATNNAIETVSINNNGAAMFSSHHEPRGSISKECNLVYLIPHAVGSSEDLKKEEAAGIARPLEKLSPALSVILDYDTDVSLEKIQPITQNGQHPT
Note: 0% is about no effect.

Row | SMILES | potentiation
1 | N#Cc1nc(Nc2cc(F)cc(Cl)c2)nc(NC2CCCC2)n1 | -0.2%
2 | CCC(=O)N1CCc2cc(CNS(=O)(=O)c3ccc(Br)s3)ccc21 | -0.5%
3 | O=C(Nc1nc2c(s1)CCCC2)c1ccccc1F | 0.5%
4 | COc1ccc2c(Sc3ccc(C)cc3)c(C(=O)NC(C)c3ccccc3)[nH]c2c1 (configuration not stated) | -3.25%
5 | Cc1cccc(NC(=O)C2CCCN2S(=O)(=O)c2cccc3nsnc23)c1C (configuration not stated) | -2.95%
6 | CCCOc1ccc(NC(=O)CC2C(=O)N(c3ccccc3)C(=O)N2Cc2ccco2)cc1 (configuration not stated) | -2.9%
7 | CCc1ccccc1NC(=O)c1ccc2nc(CCc3ccccc3)oc2c1 | 1%
8 | CCOc1ccccc1NC(=O)Cn1c(=O)n(-c2cccc(C)c2)c(=O)c2c1c1cc(OC)ccc1n2C | 3.65%
9 | CN(C(=O)c1ccc2c(c1)N(Cc1cccc(Cl)c1)C(=O)c1ccccc1S2=O)C1CCCCC1 (configuration not stated) | 0.2%
10 | O=S(=O)(c1ccc2c(c1)OCCCO2)N1CCN(S(=O)(=O)c2c(F)cccc2F)CC1 | -3.35%
11 | Cc1c(Cl)cccc1NC(=O)c1noc2c1CCCC2 | 2.2%
12 | O=[S+]([O-])(c1ccc2c(c1)OCCO2)N1CCN([S+](=O)([O-])c2c(Cl)cc(Cl)cc2Br)CC1 | -3.2%
13 | COc1ccc([N+](=O)[O-])cc1-c1nc2ccccc2nc1-c1ccccc1 | 30.4% (active)
14 | COc1ccc(N2CCN(C(=O)c3c(C)oc4nc(C)nc(N5CCCC5)c34)CC2)cc1 | -1.55%
15 | CCCC(=O)Nc1cc(C(=O)NCc2ccc(OC)cc2)ccc1S(=O)(=O)c1ccc(Cl)cc1 | -6.15%
16 | CCOC(=O)C1CCCN(C(=O)c2ccc3c(c2)sc2nc(-c4ccc(CC)cc4)cn23)C1 (configuration not stated) | -1.95%
17 | COc1cc(-c2cc3n(C)c(C)c(CCC(=O)Nc4ccc(F)cc4)c(=O)n3n2)cc(OC)c1OC | 0.6%
18 | Cc1ccc(O)c(NC(=O)CCS(=O)(=O)c2nc(-c3ccc4c(c3)OCO4)cc(C(F)(F)F)n2)c1 | -1.35%
19 | O=[S+]([O-])(c1ccc(OC(F)(F)F)cc1)N1CCN([S+](=O)([O-])c2ccc3c(c2)OCCO3)CC1 | 5.85%
20 | CC(C)(C)OC(=O)N1CCC(c2c(C(=O)N3CCc4ccccc4C3)cnn2-c2ccc(F)cc2)CC1 | -4.3%
21 | Cc1ccccc1OCCC(=O)OCC(=O)NC(C)c1ccccc1 (configuration not stated) | -0.3%
22 | COc1ccc(-n2ccn(CC(=O)Nc3ccc(C)c(C)c3)c(=O)c2=O)cc1OC | -0.8%
23 | COc1ccc([N+](=O)[O-])cc1C1NN=C(c2cccc3ccccc23)S1 (configuration not stated) | 0.861%
24 | CCOc1cc(C2c3c(-c4ccc(Br)cc4)n[nH]c3C(=O)N2c2ccc(Cl)cc2)ccc1O (configuration not stated) | 1.25%
25 | Cc1cc(C)c2oc(C(=O)Nc3c(C(=O)Nc4ccccc4)oc4ccccc34)cc(=O)c2c1 | 0.8%
26 | O=C(CCSCc1ccccc1F)N1CCN(c2ccc(Cl)cc2)CC1 | -0.6%

Row | SMILES | potentiation
27 | COc1ccc(N2CCN(C(=O)[C@@H](NC(=O)c3cc(OC)cc(OC)c3)C(C)C)CC2)cc1 | -4.25%
28 | Cc1ccsc1CN(C(=O)c1oc2ccc(Br)cc2c1C)C1CCS(=O)(=O)C1 (configuration not stated) | 0.7%
29 | CCn1c2ccccc2c2nnc(SCC(=O)O)nc21 | -1.3%
30 | Cc1ccc(CNC(=O)Cn2c(=O)ccc3cc(S(=O)(=O)N4CCCC4)ccc32)cc1 | -0.25%
31 | Cc1ccc(Cn2c(C)c3cnn(CC(=O)NCc4ccccc4)c(=O)c3c2C)cc1 | -1.5%
32 | Nn1c(SCC(=O)NC(=O)NC2CCCC2)nnc1-c1ccccc1F | -9.3%
33 | COc1cccc(CNC(=O)c2ccc3c(c2)N(Cc2ccc(C(F)(F)F)cc2)C(=O)c2ccccc2S3)c1OC | -5.65%
34 | Cc1cc2c(s1)c1cnn(Cc3c(F)cccc3Cl)c(=O)c1n2C | -3.2%
35 | COc1ccc(C2=NC(c3ccncc3)=Nc3ccc(Br)cc3N2)cc1 | 3.45%
36 | O=C(CS(=O)(=O)c1cccc2nsnc12)N1CCN(c2cccc(Cl)c2)CC1 | 0.15%
37 | COc1cccc(NC(=O)N(Cc2cn(C)c3ccccc23)C2CCCCCC2)c1 | 1.8%
38 | CN1CCN(c2ccccc2NC(=O)COc2ccc(C3CCCCC3)cc2)CC1 | 37.7% (active)
39 | O=C(CNC(=O)c1ccc(Cl)cc1Cl)OC(C(=O)Nc1cc(C(F)(F)F)ccc1Cl)c1ccccc1 (configuration not stated) | -4%
40 | Cc1cc(C)cc(NC(=O)c2cnc3sc(N4CCCC4)nn3c2=O)c1 | -4.45%
41 | COc1ccccc1N1CCN(CCCNC(=O)c2cnn(-c3ccccc3Cl)c2C2CCN(C(=O)OC(C)(C)C)CC2)CC1 | -8.55%
42 | O=C(NCc1nnc(C(=O)Nc2ccc(C(F)(F)F)cc2Cl)o1)c1ccccc1 | -8.2%
43 | COCCNC(=O)c1ccc2c(c1)N=C(C)c1cc(C)ccc1S2 | 0.1%
44 | Cc1oc2ncnc(N3CCOCC3)c2c1C(=O)NCCc1ccccc1 | 2.6%
45 | CN1C(=O)/C(=C\c2ccc(-c3ccccc3)o2)SC1=S | 39.7% (active)
46 | CCCS(=O)(=O)c1ncc(Cl)c(C(=O)Nc2scc(-c3ccccc3)c2C(=O)OCC)n1 | -3.7%
47 | COc1ccc(N2C(=O)CS(=O)(=O)C23C(=O)N(Cc2ccc(C)cc2)c2ccccc23)cc1Cl (configuration not stated) | -6.6%
48 | Cc1cccc(Cn2c(=O)n(CCC(=O)NCCc3ccc(Cl)cc3)c(=O)c3sccc32)c1 | 0.55%
49 | Cc1ccc(Cl)cc1N1CCN(C(=O)CN2C(=O)COc3ccc(S(=O)(=O)N4CCOCC4)cc32)CC1 | 4.75%
50 | Cc1ccc(NC(=O)c2oc3ccc(S(=O)(=O)N4CCCCC4)cc3c2C)cc1Cl | 3.15%
51 | COc1ccccc1-c1cc(C(F)(F)F)nc(S(=O)(=O)CCCC(=O)Nc2ccc(F)cc2F)n1 | -0.1%
52 | Cc1ccc(C(=O)NC2CCN(C#N)CC2)cc1 | -6.15%
